From PubChem BioAssay
pPAFAH inh: inhibitors of human plasma PAF acetylhydrolase (pPAFAH); Q13093; recombinant pPAFAH, FP-rhodamine probe fluorescence polarization; inhibition, % at 3.39 µM; 330,000 tested, 1.5% active; AID 463082;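 active = inhibition above the mean inhibition across the screen plus 3 SD, cut at about 25% in these data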;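 also: inhibitors block binding of the rhodamine activity-based probe so polarization drops; 0% = enzyme with DMSO and 100% = wells lacking pPAFAH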
DAGLB inhibitor: diacylglycerol lipase beta (human) inhibition; inhibition, % at 5.17 µM; 340,000 tested, 0.059% active; HEK293T DAGLB membrane lysate, EnzChek fluorogenic substrate; in the data active = inhibition above about 34%;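 also: 0% = enzyme with vehicle and 100% = wells lacking enzyme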
PAFAH2 inh: PAFAH2 (human) inhibition; inhibition, % at 3.39 µM; Q99487; recombinant PAFAH2, FP-rhodamine activity probe, fluorescence polarization; 340,000 tested, 0.99% active;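 active = inhibition above the mean over all tested compounds plus 3 SD, cut at about 30% in these data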;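 also: inhibitors block probe labeling of enzyme so polarization drops; 0% = enzyme with DMSO and 100% = wells lacking PAFAH2 protein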
PAFAH1B3 FP inh: inhibitors of human PAFAH1B3. recombinant PAFAH1B3, FP-rhodamine probe, fluorescence polarization. inhibition, % at 3.39 µM. 340,000 tested, 0.28% active. Q15102;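 active = inhibition above the screen-wide average of all tested compounds plus 3 SD, cut at about 25% in these data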;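 also: 0% = enzyme with DMSO only and 100% = wells lacking PAFAH1B3 protein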
Target sequence (Q15102 whole entry, looked up): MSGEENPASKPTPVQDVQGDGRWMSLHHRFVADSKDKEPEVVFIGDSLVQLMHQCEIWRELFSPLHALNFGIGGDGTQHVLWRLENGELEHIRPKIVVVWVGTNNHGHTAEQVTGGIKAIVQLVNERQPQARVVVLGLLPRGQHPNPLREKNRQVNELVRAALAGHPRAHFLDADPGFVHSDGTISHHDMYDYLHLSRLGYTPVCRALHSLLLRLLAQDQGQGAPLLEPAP
PAFAH1B2 FP inh: blocks human PAF acetylhydrolase 1b catalytic subunit 2; recombinant PAFAH1B2, FP-rhodamine activity probe, fluorescence polarization; inhibition, % at 3.39 µM; 340,000 tested, 1.2% active; AID 492953;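 active = inhibition above the mean of all tested compounds plus 3 SD, cut at about 24% in these data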;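 also: 0% = enzyme with DMSO and 100% = wells lacking PAFAH1B2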
ATG4B inhibitor: blocks human ATG4B protease cleavage of LC3 substrate | ATG4B cleavage of LC3-PLA2, NBD-HPC fluorescence, 1 h | inhibition, % at 8.33 µM | Q9Y4P1 | AID 504462 | 340,000 tested, 0.51% active; in the data active = inhibition above about 40%
Target sequence (Q9Y4P1 whole entry, looked up): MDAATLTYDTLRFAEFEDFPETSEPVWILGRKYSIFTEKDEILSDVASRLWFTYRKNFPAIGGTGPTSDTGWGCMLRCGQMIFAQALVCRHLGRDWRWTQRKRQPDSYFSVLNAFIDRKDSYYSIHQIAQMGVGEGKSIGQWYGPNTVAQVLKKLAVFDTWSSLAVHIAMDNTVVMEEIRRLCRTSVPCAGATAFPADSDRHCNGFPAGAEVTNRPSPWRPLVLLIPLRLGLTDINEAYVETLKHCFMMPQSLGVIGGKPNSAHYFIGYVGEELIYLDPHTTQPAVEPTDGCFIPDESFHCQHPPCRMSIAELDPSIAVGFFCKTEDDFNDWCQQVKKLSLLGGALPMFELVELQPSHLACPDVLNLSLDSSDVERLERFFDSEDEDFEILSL
* hit, by the source's call. Rows were chosen to be rich in hits. Some 3% of all compounds tested hit in one or more screens of this group.

What do the screens show for `O=C1CSC(c2ccc(Cl)cc2)N1c1cccnc1` (stereo not drawn)?
pPAFAH inh: 0; DAGLB inhibitor: -2; PAFAH2 inh: 7; PAFAH1B3 FP inh: 5; PAFAH1B2 FP inh: 25*; ATG4B inhibitor: 10

What do the screens show for `Cc1nc(CC(=O)Nc2nccs2)cs1`?
pPAFAH inh: 2; DAGLB inhibitor: -1; PAFAH2 inh: 8; PAFAH1B3 FP inh: 12; PAFAH1B2 FP inh: 2; ATG4B inhibitor: 7

How did Cc1cc(C)cc(NS(=O)(=O)c2ccc(-c3cnc(C4CC4)o3)cc2)c1 do in these assays?
pPAFAH inh: 7; DAGLB inhibitor: -7; PAFAH2 inh: 3; PAFAH1B3 FP inh: 3; PAFAH1B2 FP inh: -1; ATG4B inhibitor: -20

Results for Cc1ccc(NC(=O)C(C)SCc2nc3sc4c(c3c(=O)[nH]2)CCCC4)nc1 (stereo not drawn) ?
pPAFAH inh: 17; DAGLB inhibitor: 0; PAFAH2 inh: -3; PAFAH1B3 FP inh: 0; PAFAH1B2 FP inh: 29*; ATG4B inhibitor: 5

Results for CN(C)/C=C/C(=O)/C=C/c1cn(-c2ncc(C(F)(F)F)cc2Cl)c2ccccc12 ?
pPAFAH inh: 26*; DAGLB inhibitor: 6; PAFAH2 inh: -2; PAFAH1B3 FP inh: 2; PAFAH1B2 FP inh: -4; ATG4B inhibitor: 9

Results for CCOc1cc(/C=N/Nc2nc(-c3cccs3)c(NC(C)=O)s2)ccc1O ?
pPAFAH inh: 25*; DAGLB inhibitor: 2; PAFAH2 inh: -5; PAFAH1B3 FP inh: 12; PAFAH1B2 FP inh: 1; ATG4B inhibitor: -12

Results for CS(=O)(=O)Nc1ccc(Br)cc1C(=O)c1ccccc1 ?
pPAFAH inh: 4; DAGLB inhibitor: 0; PAFAH2 inh: 2; PAFAH1B3 FP inh: 5; PAFAH1B2 FP inh: 9; ATG4B inhibitor: -5

What do the screens show for `COCCN(C(=O)c1ccc2c(c1)C(=O)N(c1ccccc1Cl)C2=O)c1c(N)n(CC(C)C)c(=O)[nH]c1=O`?
DAGLB inhibitor: 2; PAFAH2 inh: 10; PAFAH1B3 FP inh: 8; PAFAH1B2 FP inh: 6; ATG4B inhibitor: -28

Results for CC(=O)C[C@@H](O)CC(=O)[C@@H]1OC(=O)CCCCCCCCc2ccccc21 ?
pPAFAH inh: 3; DAGLB inhibitor: 0; PAFAH2 inh: -3; PAFAH1B3 FP inh: -11; PAFAH1B2 FP inh: 28*; ATG4B inhibitor: -3

What do the screens show for `CCc1ccc(S(=O)(=O)/N=C2/C=C(Sc3ncn[nH]3)C(=O)c3ccccc32)cc1`?
pPAFAH inh: 6; DAGLB inhibitor: -3; PAFAH2 inh: 41*; PAFAH1B3 FP inh: 50*; PAFAH1B2 FP inh: 50*; ATG4B inhibitor: 15

How did Nc1c(N)c2ccccc2oc1=O do in these assays?
pPAFAH inh: 0; DAGLB inhibitor: -4; PAFAH2 inh: 4; PAFAH1B3 FP inh: 1; PAFAH1B2 FP inh: 5; ATG4B inhibitor: -2

How did O=C1C2CCCCN2C(=O)N1CCCCN1CCN(c2cccc(Cl)c2)CC1 (stereo not drawn) do in these assays?
pPAFAH inh: 25*; DAGLB inhibitor: 0; PAFAH2 inh: -2; PAFAH1B3 FP inh: -5; PAFAH1B2 FP inh: 5; ATG4B inhibitor: -9

What do the screens show for `Clc1ccc2nc(-c3ccccn3)c(Nc3ccc4c(c3)OCO4)n2c1`?
pPAFAH inh: 27*; DAGLB inhibitor: 2; PAFAH2 inh: -2; PAFAH1B3 FP inh: 11; PAFAH1B2 FP inh: -2; ATG4B inhibitor: 24

What do the screens show for `O=C(CCc1nnc(CCCCc2ccccc2)o1)N1CCC(N2CCCC2)CC1`?
pPAFAH inh: 14; DAGLB inhibitor: -1; PAFAH2 inh: 10; PAFAH1B3 FP inh: 1; PAFAH1B2 FP inh: -1; ATG4B inhibitor: 16

Results for Cc1ccc(NC(=C(C#N)C#N)c2ccccc2)cc1 ?
DAGLB inhibitor: 1

How did CCOc1ccc(CNc2ccc(N3CCN(Cc4ccccc4)CC3)cc2)cc1 do in these assays?
pPAFAH inh: 5; DAGLB inhibitor: -6; PAFAH2 inh: -3; PAFAH1B3 FP inh: 11; PAFAH1B2 FP inh: -4; ATG4B inhibitor: 5

What do the screens show for `COC(=O)C1=C(Nc2ccccc2NS(=O)(=O)c2ccc(C(F)(F)F)cc2Cl)CSC1`?
pPAFAH inh: 24; DAGLB inhibitor: 0; PAFAH2 inh: 8; PAFAH1B3 FP inh: 2; PAFAH1B2 FP inh: 28*; ATG4B inhibitor: 16

What do the screens show for `COc1ccc(OC)c(/C=N/c2oc(-c3ccco3)c(-c3ccco3)c2C#N)c1`?
pPAFAH inh: 30*; DAGLB inhibitor: 1; PAFAH2 inh: 11; PAFAH1B3 FP inh: 5; PAFAH1B2 FP inh: 5; ATG4B inhibitor: 20

How did Cc1cc(/C=C2\SC(=S)N(Cc3ccco3)C2=O)c(C)n1-c1cccnc1 do in these assays?
DAGLB inhibitor: -4; PAFAH2 inh: 6; PAFAH1B3 FP inh: 5; PAFAH1B2 FP inh: 7; ATG4B inhibitor: -4

How did COC(=O)c1cc(Cl)c(N)cc1OC do in these assays?
pPAFAH inh: 2; DAGLB inhibitor: 0; PAFAH2 inh: 0; PAFAH1B3 FP inh: -1; PAFAH1B2 FP inh: 6; ATG4B inhibitor: 6

Results for Cc1ccc(C(=O)N2CCCC2)cc1S(=O)(=O)Nc1ccccc1 ?
pPAFAH inh: 30*; DAGLB inhibitor: 1; PAFAH2 inh: 8; PAFAH1B3 FP inh: 4; PAFAH1B2 FP inh: 0; ATG4B inhibitor: -9

Results for N#Cc1c(N)oc(-c2ccco2)c1-c1ccco1 ?
pPAFAH inh: 21; DAGLB inhibitor: 1; PAFAH2 inh: 17; PAFAH1B3 FP inh: 3; PAFAH1B2 FP inh: 5; ATG4B inhibitor: -8

How did O=S(c1ccccc1)C(c1ccccc1)c1ccccc1 (stereo not drawn) do in these assays?
DAGLB inhibitor: -3; PAFAH2 inh: 4; PAFAH1B3 FP inh: 13; PAFAH1B2 FP inh: 24*; ATG4B inhibitor: -3

What do the screens show for `Cc1cccc(C(=O)OCC(=O)N2CCCCCC2)c1O`?
pPAFAH inh: 3; DAGLB inhibitor: -10; PAFAH2 inh: 3; PAFAH1B3 FP inh: 0; PAFAH1B2 FP inh: 5; ATG4B inhibitor: 4

What do the screens show for `OC(c1ccccc1)(c1ccc(F)cc1)C(c1ccccc1)N1CCOCC1` (stereo not drawn)?
pPAFAH inh: 0; DAGLB inhibitor: -7; PAFAH2 inh: -1; PAFAH1B3 FP inh: 2; PAFAH1B2 FP inh: 33*; ATG4B inhibitor: -7

Results for CCCC(=O)NC(c1ccc(OC)c(OC)c1)c1cc(Cl)c2cccnc2c1O (stereo not drawn) ?
pPAFAH inh: 9; DAGLB inhibitor: 8; PAFAH2 inh: 4; PAFAH1B3 FP inh: 6; PAFAH1B2 FP inh: 5; ATG4B inhibitor: 4

What do the screens show for `Cc1ccccc1NS(=O)(=O)c1ccc(NC(=O)c2ccco2)cc1`?
pPAFAH inh: 29*; DAGLB inhibitor: 1; PAFAH2 inh: -31; PAFAH1B3 FP inh: 12; PAFAH1B2 FP inh: 5; ATG4B inhibitor: 0

How did COc1ccccc1N1CCN(C(=O)c2ccc(-c3nc4ccccc4s3)o2)CC1 do in these assays?
pPAFAH inh: 6; DAGLB inhibitor: 13; PAFAH2 inh: 4; PAFAH1B3 FP inh: 15; PAFAH1B2 FP inh: -2; ATG4B inhibitor: -4
